The test has as its system rainbow trout Peroxisome Proliferator-activated Receptor alpha (PPARa), gene 110490141. As to the kind of experiment: ATG_rtPPARa_EcoTox2: Attagene TRANS-FACTORIAL EcoTox-2 HepG2 Assay for rainbow trout Peroxisome Proliferator-activated Receptor alpha (PPARa). On the procedure:
ATG_EcoTox2 is a cell-based, multiplexed assay created by modifying the existing Attagene TRANS-FACTORIAL system to include a panel of nuclear receptors from some or all the following species: human (Homo sapiens), african clawed frog (Xenopus laevis), rainbow trout (Oncorhynchus mykiss), japanese medaka (Oryzias latipes), and zebrafish (Danio rerio). The ECOTOX2-FACTORIAL format uses HepG2, a human liver cell line, with measurements taken at 24 hours after chemical dosing in a 24-well plate. ATG_rtPPARa_EcoTox2 is one of 29 assay components calculated in the ATG_EcoTox2 assay. It is designed to make measurements of mRNA induction, a form of inducible reporter, as detected with fluorescence intensity signals by Reverse transcription polymerase chain reaction (RT-PCR) and Capillary electrophoresis technology.The assay endpoint ATG_frPPARa_EcoTox2 was analyzed in the positive analysis fitting direction relative to DMSO as the negative control and baseline of activity. Using a type of inducible reporter, measures of mRNA for gain-of-signal activity can be used to understand the reporter gene at the transcription factor-level as they relate to the gene PPARa. Furthermore, this assay endpoint can be referred to as a primary readout, because this assay has produced multiple assay endpoints where this one serves a reporter gene function. […]

Records with an inconclusive call do not appear. Calls of active or inactive are those of the source. How the source made its calls: active means hit-call score of the fitted dose curve at least 0.9, where 1 is the maximum; inconclusive means response in the unintended direction; inactive means score below 0.9.

On to `O=C(O)C(F)(F)C(F)(F)C(F)(F)C(F)(F)C(F)(F)C(F)(F)C(F)(F)F`, for which the AC50 is 54.2 µM (active).

On to `O=S(=O)(O)C(F)(F)C(F)(F)C(F)(F)C(F)(F)C(F)(F)C(F)(F)F`, for which the AC50 is 30.6 µM (active).
